Measurements from PubChem BioAssay (Tox21).
A number with no mark means an inactive call. Activity calls are given as the source filed them. Calls come from the whole dose curve.

Target: Androgen receptor (Homo sapiens) (UniProt P10275)
Experiment: qHTS assay to identify small molecule agonists of the androgen receptor (AR) signaling pathway in the presence of an antagonist (AID 1259381); note: nearly all actives have a fitted effect of over 15% in size
Settings: MDA-kb2 MMTV-luciferase, AR agonist + nilutamide, 16 h; series mostly up to 92.4 µM; activation: at the top concentration
Excerpt: National Center for Advancing Translational Sciences [NCATS] NIH Chemical Genomics Center [NCGC] U.S. Environmental Protection Agency [EPA] National Institutes of Environmental Health Sciences [NIEHS] National Toxicology Program [NTP] Assay overview: Androgen receptor (AR) is an important member of nuclear receptor family. Its signaling plays a critical role in AR-dependent prostate cancer and other androgen related diseases. Considerable attention has been given in the past decades to develop methods to study and screen for the environmental chemicals that have the potential to interfere with metabolic homeostasis, reproduction, developmental and behavioral functions. Therefore AR binding assay for screening against androgen agonists and antagonists can be used to identify potential endocrine disruptors. MDA-kb2 cells (from ATCC, deposited by Wilson et al.) are human breast carcinoma cells that were stably transfected with a luciferase reporter gene under control of the MMTV promoter that contains response elements for both androgen receptor (AR) and glucocorticoid receptor (GR). This particular screening for measuring luciferase reporter gene activity using MDA-kb2 cells against Tox21 10K library compounds is a confirmation study on agonist mode screening in the presence of AR-antagonist compound (Nilutamide) at 3.0uM final concentration.
Assay Protocol Summary: MDA-kb2 cells (cells cultured without CO2) were dispensed at 3,000 cells/well in 4uL of culture medium into white wall/solid-bottom 1536-well plates (Corning Life Sciences, Corning, NY) using a Multidrop Combi (Thermo Fisher Scientific Inc., Waltham, MA) dispenser. The assay plates were incubated at 37C and 0% CO2 for 5hr. One uL of 3.0uM (final concentration) Nilutamide or assay buffer was added using two separate tips of Flying Reagent Dispenser (FRD, Aurora Discovery, San Diego, CA). Then 23nL of compounds dissolved in DMSO at 15 concentrations and positive controls were transferred to the assay plates using a Pintool station (Wako, San Diego, CA). The assay plates were incubated at 37C and 0% CO2 for 16hr. For luciferase read, 4uL/well ONE-Glo reagent (Promega Corporation, Madison, WI) was added to each well of the assay plates using FRD. After 30min incubation at room temperature, the luminescence signal was measured using a ViewLux plate reader (PerkinElmer, Shelton, CT).
% is set by controls: 0 for no effect and ±100 for the full control effect; potency is the fitted concentration of half-maximal effect.

Sequence of Androgen receptor (Homo sapiens) (P10275 whole entry, looked up): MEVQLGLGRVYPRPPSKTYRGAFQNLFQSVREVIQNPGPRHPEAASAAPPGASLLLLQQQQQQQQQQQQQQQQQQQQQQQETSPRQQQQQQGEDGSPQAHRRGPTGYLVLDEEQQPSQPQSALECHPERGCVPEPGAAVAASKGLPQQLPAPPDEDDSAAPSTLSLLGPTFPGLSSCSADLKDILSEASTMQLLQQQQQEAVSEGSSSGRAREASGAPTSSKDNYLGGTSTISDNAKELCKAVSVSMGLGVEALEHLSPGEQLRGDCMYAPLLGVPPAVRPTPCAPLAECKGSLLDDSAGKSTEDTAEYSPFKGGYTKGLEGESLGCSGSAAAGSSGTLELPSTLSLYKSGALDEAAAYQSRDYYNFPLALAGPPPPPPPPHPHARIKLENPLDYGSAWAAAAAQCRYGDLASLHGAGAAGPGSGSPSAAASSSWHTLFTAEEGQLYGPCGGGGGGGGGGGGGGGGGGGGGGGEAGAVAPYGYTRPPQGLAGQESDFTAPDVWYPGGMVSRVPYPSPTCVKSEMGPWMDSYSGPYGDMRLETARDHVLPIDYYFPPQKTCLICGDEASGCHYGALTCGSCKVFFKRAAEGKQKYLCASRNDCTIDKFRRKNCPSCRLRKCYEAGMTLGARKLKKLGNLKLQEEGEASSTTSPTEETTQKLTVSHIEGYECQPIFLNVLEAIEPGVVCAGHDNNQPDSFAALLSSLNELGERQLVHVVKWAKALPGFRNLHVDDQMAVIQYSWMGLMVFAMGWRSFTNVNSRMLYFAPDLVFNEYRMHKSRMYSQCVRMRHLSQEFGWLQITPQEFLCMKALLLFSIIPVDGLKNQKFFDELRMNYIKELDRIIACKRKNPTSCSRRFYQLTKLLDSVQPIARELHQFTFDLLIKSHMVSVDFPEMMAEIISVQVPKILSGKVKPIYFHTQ

| Compound | activation | Potency |
| --- | --- | --- |
| O=C(CCc1ccc(O)cc1)c1c(O)cc(O)cc1O | -3.11% | – |
| Cc1cc(C)cc(N)c1 | -0.0751% | – |
| O=C1NC(=O)c2cc([N+](=O)[O-])ccc21 | -0.389% | – |
| C=CCc1ccccc1OCC(O)CNC(C)C (stereo not given) | -0.621% [at 42.5 µM] | – |
| Cc1cc(O)c(C)c(C)c1O | 0.185% [at 42.5 µM] | – |
| O=C(OC(=O)c1ccccc1)c1ccccc1 | -0.268% | – |
| CS(=O)(=O)c1ccc(-c2cn3ccccc3n2)cc1 | 3.11% [at 42.5 µM] | – |
| C[C@H]1c2cccc(O)c2C(O)=C2C(=O)[C@]3(O)C(O)=C(C(N)=O)C(=O)[C@@H](N(C)C)[C@@H]3[C@@H](O)[C@@H]21 | -0.591% [at 42.5 µM] | – |
| COc1ccccc1NC(=O)c1cc2ccccc2cc1O | -9.87% | – |
| C[C@@H](O)[C@H]1C(=O)N2C(C(=O)O)=C([C@H]3CCCO3)S[C@H]12 | 0.0073% [at 42.5 µM] | – |
| CCCCCCCC/C=C\CCCCCCCCCCCC(=O)O | -1.03% | – |
| CCOc1ccc(Cc2nccc3cc(OCC)c(OCC)cc23)cc1OCC | -8.43% [at 42.5 µM] | – |
| CCC(=O)OC | 0.911% | – |
| Cc1cscn1 | -0.704% | – |
| CCOc1cccc(-n2cc(C(=O)N3CCN(c4cc(C(=O)O)c5ccccc5c4)CC3)nc2-c2ccc(C)cc2)c1 | -2.22% | – |
| C=C(C)[C@@H]1CCC2=CCC[C@@H](C)[C@]2(C)C1 | 0.0687% | – |
| c1cc(N(CC2CO2)CC2CO2)ccc1Cc1ccc(N(CC2CO2)CC2CO2)cc1 (stereo not given) | -5.07% | – |
| CC(=O)OCC(=O)NCCCOc1cccc(CN2CCCCC2)c1 | 2.57% [at 42.5 µM] | – |
| O=C1c2ccccc2C(=O)C1c1ccc(Br)cc1 | 1.32% [at 42.5 µM] | – |
| O=C(/C=C/c1ccccc1)OCCc1ccccc1 | 8.32% | – |

| Compound | activation | Potency |
| --- | --- | --- |
| CCCCC(CC)CN (stereo not given) | 0.454% | – |
| O=C=Nc1cccc(C(F)(F)F)c1 | -1.72% | – |
| NC1[C@H]2CN(c3nc4c(cc3F)c(=O)c(C(=O)O)cn4-c3ccc(F)cc3F)C[C@@H]12 (stereo not given in full) | 9.62% [at 42.5 µM] | – |
| CC(C)=CCC/C(C)=C/CC/C(C)=C/C(=O)OCC(=O)[C@@]1(O)CC[C@H]2[C@@H]3CCC4=CC(=O)C=C[C@]4(C)[C@H]3[C@@H](O)C[C@@]21C | – | 335 nM (active) |
| OC1(c2ccccc2)CCNCC1 | -1.34% [at 42.5 µM] | – |
| NC(=O)c1ccncc1 | 0.78% | – |
| O=C(Cn1ccnc1[N+](=O)[O-])NCCO | 0.364% [at 42.5 µM] | – |
| C1COC1 | 0.595% | – |
| O=C1Cc2ccccc2N1c1c(Cl)cccc1Cl | -10.1% | – |
| CCC(=O)C1CC(C(C)C)CC=C1C (stereo not given) | -0.148% | – |
| O=[N+]([O-])c1cc(C2CCCCC2)c(O)c([N+](=O)[O-])c1 | -11.3% | – |
| CC/C=C1/OC(=O)c2ccccc21 | -0.414% | – |
| CCCCN(CCN(CCCC)C(=O)N1CCOCC1)C(=O)N1CCOCC1 | -0.167% [at 42.5 µM] | – |
| O=C1Cc2cc(Cl)ccc2N1 | 1.39% [at 42.5 µM] | – |
| CCCCCCC(C)(C)C(=O)O | 0.549% | – |
| C=C1C[C@@]23CC[C@H]4[C@@](C)(CCC[C@@]4(C)C(=O)O[C@@H]4O[C@H](CO)[C@@H](O)[C@H](O)[C@H]4O)[C@@H]2CC[C@]1(O[C@@H]1O[C@H](CO)[C@@H](O)[C@H](O[C@@H]2O[C@H](CO)[C@@H](O)[C@H](O)[C@H]2O)[C@H]1O[C@@H]1O[C@H](CO)[C@@H](O)[C@H](O)[C@H]1O)C3 | -2.26% | – |
| C[C@@H]1CC(=O)NN=C1c1ccc(NN=C(C#N)C#N)cc1 | – | inactive |
| O=c1cc(-c2ccccc2)oc2cc(O)cc(O)c12 | 2.61% | – |
| O=C(OCC(O)CO)c1ccccc1Nc1ccnc2cc(Cl)ccc12 (stereo not given) | -4.42% [at 42.5 µM] | – |
| CC[C@]1(O)C[C@H]2CN(CCc3c([nH]c4ccccc34)[C@@](C(=O)OC)(c3cc4c(cc3OC)N(C=O)[C@H]3[C@@](O)(C(=O)OC)[C@H](OC(C)=O)[C@]5(CC)C=CCN6CC[C@]43[C@@H]65)C2)C1 | -6.22% [at 42.5 µM] | – |
